The supplement of paper PMC10338343
± gives the standard deviation.

Each sequence was assayed on MILI (PIWIL2) piRISC loaded with piRNA #1 (26 nt) (assay: pre-steady-state target cleavage rate (min^-1); guide: piRNA #1 5'p-UGAGGUAGUAGGUUGUAUAGUAUCCA; MIWI and MILI are mouse PIWI proteins and EfPiwi is from a freshwater sponge; tags in brackets are library labels; higher = faster piRNA-guided slicing of the target). Conditions: auxiliary factor: 500 nM mouse GTSF1.
Procedure, shortened: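 Using HEPES–potassium acetate buffer at 33 °C, 1 nM active affinity-purified piRISC with a single synthetic guide was mixed with 0.1 nM transcribed, DNA-blocked target RNA library for 0–8 or 0–960 min, with or without 500 nM GTSF1 partner protein. Uncleaved targets were sequenced and normalised to depth and to weakly complementary targets, and three trials were pooled with k3 capped at 0.0001 min^-1. A burst-and-steady-state fit gave the pre-steady-state cleavage rate.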

Sequence | pre-steady-state target cleavage rate
GGAGACCAUACUUUAGAACCUACUACCUCA | 0.134 ± 0.013
GGAGACGAUAGUAUACAACCUUCUACCUCA | 0.00961 ± 0.003
GGAGACCUAUGAUAUCCAACCUACUACCUCA | 0.0112 ± 0.0022
GGAGACCUAUGUAUACAACCUCACUACCUCA | 0.00401 ± 0.0027
GGAGACCUAUCUAUUCAACCUAGUACCUCA | 0.00955 ± 0.0033
GGAGACCUAUCUUACAACCUACUACCUCA | 0.0336 ± 0.0082
GGAGACCAUUCUAUACAACCUAGUACCUCA | 0.0977 ± 0.022
GGAGACCUAAGUAUACAUCCUACUACCUCA | 0.0911 ± 0.0089
GGAGACCUUACAAUACUACCUACUACCUCA | 0.114 ± 0.013
GGAGACCUAUGAUAUGUACCUACUAGCUCA | < 0.0001
GGAGACCUAUGAAUACAACCUACUGACCUCA | 0.00755 ± 0.0029
GGAGACCUAUGAAUACAACCUACUAUCUCA | 0.00527 ± 0.0017
GGAGACCAUACUAAACAUCCUACUACCUCA | 0.272 ± 0.022
GGAGACCUAUGAUAUGUACCUACUAACUCA | < 0.0001
GGAGUGGAUACUAAACAACCUACUUCCUCA | 0.00431 ± 0.0024
GGAGACCUAUGAUAUGUUGGUACUACCUCA [g2:g10:cont:t1A] | < 0.0001
GGAGACCUAUGAAUACUACCUACUAGCUCA | 0.00378 ± 0.0025
GGAGUGGAUACUAUUCAACCUACUUCCUCA | 0.00253 ± 0.002
GGAGACCUAUCUAUACAACCUAGUACCACA | 0.00922 ± 0.0045
GGAGAGGAUAGUAAACAACCUACUACCUCA | 0.0497 ± 0.011

Sequence | pre-steady-state target cleavage rate
GGAGACCUUACUAUACUACGUACUACCUCA | 0.0307 ± 0.0046
GGAGACCUAUCUAUACAAGCUACAACCUCA | 0.169 ± 0.015
GGAGACGAUACAAUACAAGCUACUACCUCA | 0.236 ± 0.017
GGAGACCUUAUUAUACAACCUACUACCUCA | 0.14 ± 0.011
GGAGACCUAACUAUACAACCUACAACCACA | 0.0203 ± 0.012
GGAGACCUAUGAAUACAACCGUACUACCUCA | 0.00389 ± 0.003
GGAGACCUAUGAAUAUAACCUACUACCUCA | 0.0081 ± 0.0024
GGAGACCUAUGAAUACAACCUACGUACCUCA | 0.00396 ± 0.0023
GGAGACCUAACUAUUCAACCUACUUCCUCA | 0.0529 ± 0.018
GGAGACCUAUGUAUUCAACCUACUUCCUCA | 0.00515 ± 0.0026
GGAGACCUAACUAUACAACCUACUAGCCUCA | 0.186 ± 0.035
GGAGACCUAUGAUAACAACCUACACCUCA | < 0.0001
GGAGAGGAUACUAUACAACCCUACUACCUCA | 0.0028 ± 0.0028
GGAGACCUAACUAUACUUCCUACUACCUCA | 0.054 ± 0.011
GGAGACCUAUGAUAACAACCUACUACUUCA | 0.00299 ± 0.0028
GGAGAGGAUACAAUAGAACCUACUACCUCA | 0.148 ± 0.012
GGAGACGAUACUAUACAACCUACUACCGUCA | 0.125 ± 0.023
GGAGACCUAUGAAUACAAGCUACUACCACA | 0.0366 ± 0.0055
GGAGACCUAUGAUAACAACCUACUUACCUCA | 0.00599 ± 0.0021
GGAGUGGAAACUAUUCAACCUACUACCUCA | 0.192 ± 0.017
